AMA1-RON2 inh = qHTS for Inhibitors of AMA1-RON; Towards Development of Antimalarial Drug Lead: Primary Screen | actives 0.2% (n = 360,000) | AlphaScreen AMA1-biotinylated RON2 peptide binding | Potency, µM (series often up to 58.2 µM), inactives show at the top dose activity change, negative = inhibition, actives largely listed as inhibitors | Plasmodium falciparum AMA1 (3D7) - RON2 peptide interaction;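 also: 0% = vehicle wells and -100% = peptide control; nearly all actives have a fitted effect of over 45% in size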
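AMA1 (3D7) with his tag at 25 nM final met compounds first, then biotinylated RON2 peptide at 25 nM; detection used donor plus acceptor beads, 10 µg/mL apiece, read by AlphaScreen after 30 min at room temperature.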
Pf growth 96h = Primary qHTS for delayed death inhibitors of the malarial parasite plastid, 96 hour incubation; P. falciparum luciferase reporter growth, 96 h; Potency, µM (top dose mostly 28.7 µM), for the others: at the top dose activity change, negative = inhibition, actives largely listed as inhibitors; actives 6.9% (n = 320,000); AID 504834, 2011; also: % is scaled to controls: 0 for no effect and ±100 for the full control effect
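Plates of compound plus infected erythrocytes (2% hematocrit, 0.05% parasitemia final) incubate 96 hours, 37 C, 5% CO2. Detection reagent added; reduced luminescence from the parasites' luciferase reporter flags inhibition.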
HCV inhibitor = qHTS Assay for Inhibitors of Hepatitis C Virus (HCV) | Potency, µM (top dose mostly 41.8 µM), for inactives: top-dose activity change, negative = inhibition, most hits filed as inhibitors | actives 3.4% (n = 340,000) | Huh7.5.1 HCVcc-Cre infection, luciferase reporter, 44 h; also: % is scaled to controls: 0 for no effect and ±100 for the full control effect
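Cells seeded at 1,000/well and cultured 4 h, then compounds added followed by HCVcc-Cre virus (~0.5 moi). After 44 h further culture, luciferase substrate was added, plates held 15 min at room temperature, and luminescence read for 15 sec.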
Pf growth 48h = Primary qHTS for delayed death inhibitors of the malarial parasite plastid, 48 hour incubation; actives 5.9% (n = 310,000); Potency, µM (highest dose often 28.7 µM), without a hit: at the highest dose activity change, negative = inhibition, actives largely listed as inhibitors; P. falciparum luciferase growth in erythrocytes, 48 h; AID 504832, 2011; also: % is scaled to controls: 0 for no effect and ±100 for the full control effect
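Erythrocytes infected with P. falciparum carrying an integrated firefly luciferase reporter (2% hematocrit, 0.1% parasitemia final) were exposed to compounds in RPMI 1640 with 0.5% Albumax at 37 C, 5% CO2. Growth inhibition was scored as reduced luminescence.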
HCV confirm = qHTS Assay for Inhibitors of Hepatitis C Virus (HCV): Confirmation Assay for Cherry-picked Compounds; AID 720575, 2013; actives 78% (n = 640); shares compounds with HCV inhibitor; Potency, µM (doses to about 41.8 µM), for inactives: top-dose activity, negative = inhibition, actives largely listed as inhibitors; HCVcc-Cre infectious virus cell assay, luciferase, inhibition; also: nearly all actives have a fitted effect of over 80% in size
HCV cytotox = qHTS Assay for Inhibitors of Hepatitis C Virus (HCV): Cytotoxicity Counterscreen for Cherry-picked Compounds; shares compounds with HCV inhibitor; HCV host cell line cytotoxicity counterscreen; Potency, µM (highest dose often 41.8 µM), without a hit: top-dose activity change, negative = cytotoxicity, actives largely listed as inhibitors; actives 22% (n = 640);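 also: 44 h compound exposure; % is scaled to controls: 0 for no effect and ±100 for the full control effect; nearly all actives have a fitted effect of over 55% in size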
* marks the source's active call; other numbers are inactive results; ? = inconclusive; / = not tested or not shown; [ ] = another dose, or the depositor's remark. An excerpt weighted towards active compounds, which were near 11% of everything screened. Calls follow the shape of the dose curve; as a rule, active = well fitted curve in the direction sought with a large enough effect; inconclusive = small, poorly fitted or top-dose-only effect, or another doubt; inactive = no such curve, though single readings can be large; an effect the other way counts as inactive or inconclusive. Potency is read from the fitted curve at half-maximal effect.

SMILES | AMA1-RON2 inh | Pf growth 96h | HCV inhibitor | Pf growth 48h | HCV confirm | HCV cytotox
CCn1c2ccccc2c2cc(NC(=O)C(C)Oc3ccccc3)ccc21 (stereo unspecified) | -14.4% | ? | -23.2% | ? | / | /
Cc1ccc(S(=O)(=O)NCc2ccncc2)cc1 | -10.9% | 3.9% | 2.82µM* | / | 2.23µM* | 8.87µM*
c1cc2c(cc1C1CCCCC1)c1c3n2CCCNC3CCC1 (stereo unspecified) | -20.3% | -24.3% | 3.55µM* | ? | 28µM* | 31.5µM*
NS(=O)(=O)c1ccc(NC(=S)NNC(=O)c2ccc(Br)o2)cc1 | 124.4% | ? | 5.9% | -4.6% | / | /
CCOc1ccc(S(=O)(=O)NCc2ccncc2)cc1 | 12.4% | -11.9% | ? | / | 0.281µM* | 0.25µM*
COC1C(O)C(C)OC(OC2CCC3(C)C(CCC4C3C(O)CC3(C)C(C5=CC(=O)OC5)CCC43O)C2)C1O (stereo unspecified) | -7.4% | / | 1.58µM* | / | 1.12µM* | ?
Cc1ccc(C(=O)c2cc([N+](=O)[O-])ccc2N2CCCCC2)c(C)c1 | -24.4% | 13.1µM* | ? | 11.7µM* | ? | -39.3%
CCN(CC)S(=O)(=O)c1ccc2c(c1)C(=NO)c1cc(S(=O)(=O)N(CC)CC)ccc1-2 | 4.1% | 8.28µM* | 4.47µM* | 9.28µM* | 7.05µM* | ?
CCOc1ccc(CCNC(=O)CSc2n[nH]c(N)n2)cc1OCC | 2.6% | 9.7% | 20.2% | 3.2% | / | /
CC(C)CN(C(=O)CCCOc1ccc(Cl)cc1Cl)c1c(N)n(Cc2ccccc2)c(=O)[nH]c1=O | 5.6% | ? | ? | 11.7µM* | 11.2µM* | 81.5%
Cc1nc(N2CCN(c3ccccn3)CC2)c2c(C)c(C(=O)N3CCN(c4cccc(Cl)c4)CC3)sc2n1 | 0.4% | 0.6% | -1.5% | ? | / | /
Cc1cc(NC(=O)c2ccc(OCC3CCCO3)cc2)ccc1Br (stereo unspecified) | 7.1% | / | / | / | / | /
CCN1C(=O)[C@H]2[C@@H](c3ccc(C(F)(F)F)cc3)N[C@]3(CCCN(Cc4ccco4)C3=O)[C@H]2C1=O | 19.7% | / | / | / | / | /
CNc1ccc2nc3ccccc3[n+](C)c2c1 | ? | 0.165µM* | 3.16µM* | 0.165µM* | 12.5µM* | 14.1µM*
CCN1CCCC1CN(Cc1cc2ccc(C)cc2[nH]c1=O)C(=S)Nc1ccc(OC)cc1OC (stereo unspecified) | -6.8% | 18.8% | ? | ? | / | /
COc1ccccc1-c1nnc(Nc2nc3c(OC)cccc3s2)o1 | 30.0% | ? | ? | ? | / | /
COC(=O)c1cc2ccsc2n1CC(=O)Nc1cc(Cl)ccc1OC | 0.9% | -10.0% | 3.16µM* | ? | 7.91µM* | 14.1µM*
COc1ccccc1NC(=O)C(C)OC(=O)c1cc2ccccc2[nH]1 (stereo unspecified) | -5.2% | ? | ? | 9.28µM* | 7.91µM* | 17.7µM*
O=[N+]([O-])c1ccccc1Oc1ccc(S(=O)(=O)N2CCOCC2)cc1 | -0.9% | ? | 7.94µM* | ? | ? | 24.9%
CC(=O)Nc1ccc(NC(=S)NC(=O)C2CCCC2)cc1 | 9.3% | 0.0% | 11.9% | -28.5% | / | /
Cc1cc(Cl)ccc1OCCCC(=O)OCC(N)=O | -3.5% | 21.6% | 3.5% | -6.8% | / | /
CC(=O)Nc1ccc(NC(=O)CSc2nnc3c4ccccc4n(C)c3n2)cc1 | -2.7% | -3.9% | -2.3% | 8.1% | / | /
Cc1c(CN2CCN(CC(C)(C)C)C(CCO)C2)[nH]c2ccccc12 (stereo unspecified) | 12.0% | ? | ? | ? | / | /
CN(Cc1nccs1)C(=O)C1CCC(=O)N(CCc2ccc(Cl)cc2)C1 (stereo unspecified) | -0.9% | ? | 3.4% | 0.0% | / | /
CN1CCN(c2ccc(NC(=O)c3cc4ccccc4o3)cc2)CC1 | -7.6% | -1.9% | ? | 0.7% | / | /
SMILES | AMA1-RON2 inh | Pf growth 96h | HCV inhibitor | Pf growth 48h | HCV confirm | HCV cytotox
Cc1ccc(OCCCCNC2CCCC(C)C2C)c(C)c1 (stereo unspecified) | -7.1% | ? | 7.94µM* | ? | 25µM* | ?
COC(=O)C1=C(C(=O)OC)SC2(S1)C(C(=O)OC)=C(C(=O)OC)Sc1c2ssc1=O | 28.2µM* | / | ? | / | 9.95µM* | 7.91µM*
CCCc1cc(=O)oc2c(C)c(OC(C)C(=O)NCc3ccccn3)ccc12 (stereo unspecified) | 6.0% | -3.1% | 5.6% | -3.4% | / | /
Cc1sc2nc(SCC(=O)c3cccs3)n(Cc3ccco3)c(=O)c2c1C | 32.7% | / | 1.9% | ? | ? | 2.8µM*
CCCCN(C(=O)c1cccc(S(=O)(=O)N2CCN(Cc3ccccc3)CC2)c1)c1ccccc1 | -8.3% | ? | ? | ? | / | /
CC(=O)Nc1ccccc1-c1nc2cc(C#N)c(C#N)cc2[nH]c1=O | -5.5% | 106.1% | ? | / | / | /
CSc1ccc(CN2CCN(Cc3ccc([N+](=O)[O-])cc3)CC2)cc1 | ? | ? | ? | ? | 3.96µM* | 7.05µM*
O=C(NCCN1CCC(Cc2ccccc2)CC1)C1CCN(S(=O)(=O)N2CCC3(CC2)OCCO3)CC1 | 8.6% | -125.1% | 6.31µM* | ? | ? | -18.2%
Cc1cc(C)c(CN2CCN(C(=O)Cn3cnc4c(OCc5ccccc5)ncnc43)CC2)c(C)c1 | -2.3% | / | 0.562µM* | / | 2.5µM* | 5.6µM*
O=C(c1cc(-c2cccc(Br)c2)nc2ccccc12)N1CCCC1 | -7.6% | 87.2% | -26.1% | ? | / | /
CN1CCc2c(sc(NC(=O)c3ccc([N+](=O)[O-])o3)c2C(N)=O)C1 | 4.2% | ? | 3.98µM* | ? | 14.1µM* | ?
CCn1c(CC(=O)Nc2ccccc2)nnc1SCC(=O)Nc1nnc(C)s1 | 0.6% | -17.8% | 17.7% | 10.0% | / | /
Cc1ccc(CN2C(=O)C3CCCN3c3ncccc32)cc1 (stereo unspecified) | 4.2% | ? | -8.6% | -20.3%[0.00184 µM] | / | /
Cc1cccc(Cn2c(O)c(N=NC(=S)Nc3ccccc3F)c3ccccc32)c1 | 17.2% | -0.1% | 3.98µM* | ? | 7.91µM* | ?
COc1cccc(C(=O)Nc2nnc(-c3ccccc3)s2)c1 | 0.3% | ? | 6.9% | -24.0%[0.00184 µM] | / | /
N#C/C(=C\Nc1ccc2cn[nH]c2c1)c1nc(-c2ccccc2)cs1 | -5.2% | ? | 0.891µM* | ? | 3.15µM* | -54.2%
CN1CCN(CC#CCn2c3ccccc3c3ccccc32)CC1 | -12.5% | 216.7% | 3.98µM* | ? | 7.05µM* | 12.6%
COc1ccc(-c2cc(C(F)F)n3ncc(C(=O)Nc4ccc(C(=O)N5CCOCC5)cc4)c3n2)cc1 | -1.4% | 43.7% | -12.9% | ? | / | /

Assay outcomes (PubChem BioAssay)
